Assay results from PubChem BioAssay (Tox21).
Results filed as inconclusive are left out. A number with no mark means an inactive call. Calls of active or inactive are those of the source. Calls come from the whole dose curve; as a rule, active = well fitted cell-killing curve with a large enough effect in the repeat runs; inconclusive = weak or mixed curves, or effect the other way; inactive = flat fitted curve, though single readings scatter.

Experiment: cAMP Responsive Elements (CRE) small molecule antagonists, cell-based qHTS assay: qHTS cell viability counter screen (AID 2060913); note: nearly all actives have a fitted effect of over 40% in size; note: potency is the fitted concentration of half-maximal effect
Settings: CRE-bla HEK293T viability, CellTiter-Glo luminescence, 5 h; series mostly up to 92.4 µM; viability change, negative = cytotoxic: at the top concentration
Summary of the method: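 Steps: cells plated and held 18 hrs at 37 C/5% CO2; compounds and NKH477 (0.25 uM final) added; 3 hrs incubation; reporter substrate read; CellTiter-Glo added to measure cytotoxicity by luminescence.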
% is set by controls: 0 for no effect and ±100 for the full control effect.

Row | SMILES | Potency | viability change, negative = cytotoxic
1 | OC[C@H]1O[C@H](O[C@]2(CCl)O[C@H](CCl)[C@@H](O)[C@@H]2O)[C@H](O)[C@@H](O)[C@H]1Cl | inactive | –
2 | Oc1ccc(/C=C/c2cc(O)cc(O)c2)cc1 | inactive | –
3 | C[C@H]1C[C@@H]2[C@H]([C@@H](O)C[C@@]3(C)[C@H]2CC[C@]3(O)C(=O)CO)[C@@]2(C)C=CC(=O)C=C12 | inactive | –
4 | CCC(C)c1ccccc1 (stereo not given) | – | 5.44%
5 | COc1cc2nc(N3CCN(C(=O)c4ccco4)CC3)nc(N)c2cc1OC | – | 3.29% [at 18.9 µM]
6 | NC[C@H]1O[C@H](O[C@H]2[C@H](O[C@@H]3O[C@H](CO)[C@@H](O)[C@H]3O)C(O)[C@H](N)C[C@@H]2N)[C@H](N)[C@@H](O)[C@@H]1O (stereo not given in full) | – | 2.15% [at 8.39 µM]
7 | CC1(C)S[C@@H]2[C@H](NC(=O)C(C(=O)O)c3ccccc3)C(=O)N2[C@H]1C(=O)O (stereo not given in full) | – | -0.289% [at 42.5 µM]
8 | NC(CO)(CO)CO | inactive | –
9 | CC(C)=CCC[C@@](C)(O)[C@H]1CC=C(C)CC1 | – | 0.483% [at 42.5 µM]
10 | Cc1cc(=O)oc2cc(O)ccc12 | inactive | –
11 | O=c1[nH]c2ccc(Cl)cc2o1 | – | -10.4%
12 | CCOC(=O)[C@H](CCc1ccccc1)N[C@@H](C)C(=O)N1Cc2cc(OC)c(OC)cc2C[C@H]1C(=O)O | – | -0.844% [at 42.5 µM]
13 | CC(C)OCCO | – | -5.09%
14 | O=C(O)c1cccc([N+](=O)[O-])c1 | inactive | –
15 | CC(=O)Nc1ccc(CC(=O)O)cc1 | inactive | –
16 | Cc1cc(OI)c(C(C)C)cc1-c1cc(C(C)C)c(OI)cc1C | – | -1.33% [at 42.5 µM]
17 | CCC(C)[O-].CCC(C)[O-].CCOC(=O)/C=C(/C)[O-].[Al+3] | – | 1.82%
18 | On1ccccc1=S | 9.59 µM (active) | –
19 | CCCCC1CCC(O)CC1 (stereo not given) | – | 2.51%
20 | CC(C)CCCC(C)NCCC(C)C (stereo not given) | – | 0.826% [at 42.5 µM]

Row | SMILES | Potency | viability change, negative = cytotoxic
21 | COC(=O)c1ccccc1O | inactive | –
22 | CCCCCCCC/C=C\CCCCCCCC(=O)OCCO | – | 15.7%
23 | CC(=O)Nc1c(I)cc(I)c(C(=O)O)c1I | – | -2.56% [at 42.5 µM]
24 | CCC1CCC(CCC(=O)O)C1 (stereo not given) | – | -0.894%
25 | C[C@@H](O)C(=O)O | – | -0.505%
26 | Nc1nc(Cl)cc(Cl)n1 | – | -5.88%
27 | COc1ccc(Br)c(C)c1 | – | 2.2%
28 | CCCCCCCCCOC(=O)c1ccc(O)cc1 | 47.9 µM (active) | –
29 | Nc1ccc(F)cc1F | – | -7.58%
30 | CC(C)C1CCC(C(=O)N[C@H](Cc2ccccc2)C(=O)O)CC1 (stereo not given in full) | – | -3.76% [at 42.5 µM]
31 | CC(=O)c1ccc2c(c1)N(CCCN1CCC(CCO)CC1)c1ccccc1S2 | – | -0.754% [at 42.5 µM]
32 | CC(=O)OC(C)OC(=O)C(C)c1ccc(-c2ccccc2)c(F)c1 (stereo not given) | – | 0.718% [at 42.5 µM]
33 | C=Cc1ccc(C(C)(C)C)cc1 | – | 2.04%
34 | O=[N+]([O-])c1ccc(F)cc1F | – | 5.53%
35 | CCCCC(CC)CN1C(=O)C2C3C=CC(C3)C2C1=O (stereo not given) | – | -11.5%
36 | CC(C)CC(C)CC(O)CC(C)C (stereo not given) | inactive | –
37 | CCN(CC)CC(=O)Nc1c(C)cccc1C | – | 0.0891% [at 42.5 µM]
38 | Nc1ccc(N=Nc2ccc(N)cc2)cc1 | – | 20.7% [at 42.5 µM]
39 | C/C=C(\C)C(=O)OCC/C=C\CC | – | 3.28%
40 | CSc1ccc(O)cc1C | – | 11.8%

Experiment: cAMP Responsive Elements (CRE) small molecule agonists, cell-based qHTS assay: qHTS cell viability counter screen (AID 2060914); note: nearly all actives have a fitted effect of over 50% in size
Settings: CRE-bla HEK293T viability, CellTiter-Glo luminescence, 5 h; series mostly up to 92.4 µM; activity change, negative = cytotoxicity: at the top concentration
Summary of the method: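 Cytotoxicity was measured as ATP luminescence (CellTiter-Glo, 30 min at room temperature) in the same wells as the CRE-bla FRET read-out. HEK293T CRE-bla cells had 3 h compound exposure at 37C/5% CO2.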

Row | SMILES | Potency | activity change, negative = cytotoxicity
41 | OC[C@H]1O[C@H](O[C@]2(CCl)O[C@H](CCl)[C@@H](O)[C@@H]2O)[C@H](O)[C@@H](O)[C@H]1Cl | inactive | –
42 | Oc1ccc(/C=C/c2cc(O)cc(O)c2)cc1 | inactive | –
43 | C[C@H]1C[C@@H]2[C@H]([C@@H](O)C[C@@]3(C)[C@H]2CC[C@]3(O)C(=O)CO)[C@@]2(C)C=CC(=O)C=C12 | inactive | –
44 | CCC(C)c1ccccc1 (stereo not given) | – | 1.2%
45 | COc1cc2nc(N3CCN(C(=O)c4ccco4)CC3)nc(N)c2cc1OC | – | 4.06% [at 18.9 µM]
46 | NC[C@H]1O[C@H](O[C@H]2[C@H](O[C@@H]3O[C@H](CO)[C@@H](O)[C@H]3O)C(O)[C@H](N)C[C@@H]2N)[C@H](N)[C@@H](O)[C@@H]1O (stereo not given in full) | – | 13.8% [at 8.39 µM]
47 | CC1(C)S[C@@H]2[C@H](NC(=O)C(C(=O)O)c3ccccc3)C(=O)N2[C@H]1C(=O)O (stereo not given in full) | – | 5.26% [at 42.5 µM]
48 | NC(CO)(CO)CO | inactive | –
49 | CC(C)=CCC[C@@](C)(O)[C@H]1CC=C(C)CC1 | – | 11.6% [at 42.5 µM]
50 | Cc1cc(=O)oc2cc(O)ccc12 | inactive | –
51 | O=c1[nH]c2ccc(Cl)cc2o1 | – | 7.16%
52 | CCOC(=O)[C@H](CCc1ccccc1)N[C@@H](C)C(=O)N1Cc2cc(OC)c(OC)cc2C[C@H]1C(=O)O | – | -2.11% [at 42.5 µM]
53 | CC(C)OCCO | – | 0.35%
54 | O=C(O)c1cccc([N+](=O)[O-])c1 | inactive | –
55 | CC(=O)Nc1ccc(CC(=O)O)cc1 | inactive | –
56 | Cc1cc(OI)c(C(C)C)cc1-c1cc(C(C)C)c(OI)cc1C | – | 2.77% [at 42.5 µM]
57 | CCC(C)[O-].CCC(C)[O-].CCOC(=O)/C=C(/C)[O-].[Al+3] | – | 5.77%
58 | On1ccccc1=S | – | -8.84%
59 | CCCCC1CCC(O)CC1 (stereo not given) | – | -0.326%
60 | CC(C)CCCC(C)NCCC(C)C (stereo not given) | – | -8.04% [at 42.5 µM]

Row | SMILES | Potency | activity change, negative = cytotoxicity
61 | COC(=O)c1ccccc1O | – | -4.33%
62 | CCCCCCCC/C=C\CCCCCCCC(=O)OCCO | – | -1.94%
63 | CC(=O)Nc1c(I)cc(I)c(C(=O)O)c1I | – | -18.2% [at 42.5 µM]
64 | CCC1CCC(CCC(=O)O)C1 (stereo not given) | – | -8.46%
65 | C[C@@H](O)C(=O)O | – | 8.95%
66 | Nc1nc(Cl)cc(Cl)n1 | – | -6.95%
67 | COc1ccc(Br)c(C)c1 | – | 4.88%
68 | CCCCCCCCCOC(=O)c1ccc(O)cc1 | – | -10.3%
69 | Nc1ccc(F)cc1F | – | -4.55%
70 | CC(C)C1CCC(C(=O)N[C@H](Cc2ccccc2)C(=O)O)CC1 (stereo not given in full) | – | 10.9% [at 42.5 µM]
71 | CC(=O)c1ccc2c(c1)N(CCCN1CCC(CCO)CC1)c1ccccc1S2 | – | 6.37% [at 42.5 µM]
72 | CC(=O)OC(C)OC(=O)C(C)c1ccc(-c2ccccc2)c(F)c1 (stereo not given) | – | 10.1% [at 42.5 µM]
73 | C=Cc1ccc(C(C)(C)C)cc1 | – | 0.745%
74 | O=[N+]([O-])c1ccc(F)cc1F | – | 12.2%
75 | CCCCC(CC)CN1C(=O)C2C3C=CC(C3)C2C1=O (stereo not given) | – | -20.9%
76 | CC(C)CC(C)CC(O)CC(C)C (stereo not given) | inactive | –
77 | CCN(CC)CC(=O)Nc1c(C)cccc1C | – | -4.4% [at 42.5 µM]
78 | Nc1ccc(N=Nc2ccc(N)cc2)cc1 | – | 1.88% [at 42.5 µM]
79 | C/C=C(\C)C(=O)OCC/C=C\CC | – | 7.29%
80 | CSc1ccc(O)cc1C | – | 5.82%
